Assay results reported in PubChem BioAssay (NCI).
Values joined by “and” are separate entries in the source; they are usually repeats but may differ in a detail not shown here. Equal values may be shown once. Compounds without any hit were thinned out: in the full panel of roughly 83,000, 20% have a hit.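 For each line, cells grew in 96-well plates with the test compound present at a single concentration for 48 hours.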 Active and inactive are the calls of the source. How the source made its calls: active means growth percent below 10; inactive means the rest.

Tested on: HL-60(TB) leukemia
Assay: NCI-60 one-dose screen, 48 h (100 = growth as untreated, 0 = no growth, -100 = all killed)
Settings: 10 µM unless noted

Compound	growth
Fc1ccc(-c2cn3c(nc4ccccc43)c(-c3ccccc3)n2)cc1	99.8% (inactive)
O=C(c1ccccc1)c1ccc(Cl)c([N+](=O)[O-])c1	40.8% (inactive)
COc1ccc(-c2ccc(NC(=O)Nc3cccc(C(F)(F)F)c3)c(C)n2)cc1	49.7% (inactive)
CCOc1ccc2sc(NS(=O)(=O)c3ccc(N)cc3)nc2c1	94.7% (inactive)
CC(C)(C)n1cc(-c2ccnc(NCCNS(=O)(=O)c3cccc(F)c3)c2)c(-c2ccccc2)n1	73.5% (inactive)
CCCCCOC(=O)c1ccc(NC(=O)CNCC(C)C)cc1	84.6% (inactive)
FC(F)(F)c1cc(CNc2ncc(Br)c(Cl)n2)cc(C(F)(F)F)c1	101% (inactive)
Nc1c(O)c(S(=O)(=O)O)c(O)c2c1C(=O)c1ccccc1C2=O	-8.61% (active)
NNCCc1ccccc1	107% (inactive) and 98.2% (inactive)
Cc1cc(Cl)ccc1Nc1nc(C(F)(F)F)ccc1C(=O)NCC(=O)N/N=C/c1c(Cl)cccc1Cl	48.7% (inactive)
COc1cccc(C2C(C#N)=C(N)Oc3cc4c(cc32)OCO4)c1 (stereo not given)	-45% (active)
COc1cc2cc(COc3nccc(-c4ccc(Cl)cc4)n3)c(=O)[nH]c2cc1OC	70.2% (inactive)
CCN1CCN(c2cc(C(=O)Nc3nc(-c4cc(OC)c(OC)c(OC)c4)cs3)cc(C(F)(F)F)c2)CC1	41.4% (inactive)
O=C(Nc1nc2c(s1)CCc1c-2c(Br)n(Cc2ccccc2)c1Br)c1ccccc1	84.3% (inactive)
O=C1/C(=C/c2ccccc2[N+](=O)[O-])Cc2ccccc21	31.7% (inactive) and 63.7% (inactive)
CC(C)n1cnc2c(Nc3cccc(Cl)c3)nc(N[C@H]3CCCC[C@@H]3N)nc21	25.1% (inactive)
O=C1Nc2c(c(=O)n(-c3ccccc3)c3ccccc23)C(c2ccc(Cl)cc2)N1 (stereo not given)	108% (inactive)
OCCNCCCOc1ccc2ncnc(Nc3ccc(Oc4cccc(C(F)(F)F)c4)c(Cl)c3)c2c1	-31.3% (active)
CC(=O)Oc1ccc(C2(c3ccc(OC(C)=O)cc3)C(=O)Nc3ccccc32)cc1	75.5% (inactive) and 119% (inactive)
CCOC(=O)C1=CC(=O)CC(C)(C)O1	53.2% (inactive) and 69.6% (inactive)

Compound	growth
C=C(C)[C@@H]1CC[C@]2(C=O)CC[C@]3(C)[C@H](CC[C@@H]4[C@@]5(C)CCCNC(C)(C)[C@@H]5CC[C@]43C)[C@@H]12	7.59% (active)
Cc1nc2cc(Nc3nc(N4CCOCC4)nc(N4CCN(C)CC4)n3)ccc2n1Cc1ccccc1	103% (inactive)
ClCc1ccc(-c2ccc(Cn3cnc4nc(Cl)nc(Cl)c43)cc2)cc1	-78.9% (active)
c1cc2[nH]ncc2cc1-c1nc2ccc3[nH]ncc3c2c2c1CCCC2	-18.3% (active)
CCN(CCO)CCC(=O)c1ccc([N+](=O)[O-])cc1	109% (inactive)
Clc1ccc(-c2nnc(COc3ccc(C4=NNC(c5ccco5)C4)cc3)o2)cc1 (stereo not given)	79.6% (inactive)
CC/C(=C(\c1ccccc1)c1ccc(OCCNC)cc1)c1ccccc1	6.56% (active)
COc1ccc(/C=C(\C#N)c2cc(OC)c(OC)c(OC)c2)cc1	-31.4% (active)
COC(=O)/C=C/c1cc(O)c2c(c1)C(C(=O)OC)C(c1ccc(O)c(O)c1)O2 (stereo not given)	-10.5% (active) and -0.307% (active)
Cn1c(=O)cc(NC(=O)CN2CCN(c3cc4c(cc3F)c(=O)c(C(=O)O)cn4C3CC3)CC2)[nH]c1=O	98.2% (inactive)
Cn1ccnc1C(=O)/C=C/c1ccc(CC(=O)Nc2ccc(C(F)(F)F)cc2)cc1	-2.06% (active)
CN1CCN(Cn2nc(-c3cc(F)c(Cl)cc3Cl)n(/N=C/c3ccc(N(C)C)cc3)c2=S)CC1	83.1% (inactive)
COc1ccc(C(O)c2ccccc2)cc1 (stereo not given)	102% (inactive)
CCN(CC)CCC(CNc1c2ccc(Cl)cc2nc2ccc(OC)cc12)c1ccccc1 (stereo not given)	28.7% (inactive)
COc1ccc2cc(C(=O)c3coc4ccc(O)cc34)ccc2c1	73.2% (inactive)
O=S(=O)(c1ccc(NC(=S)NC23CC4CC(CC(C4)C2)C3)cc1)N1CCCCC1	-29.2% (active)
CC1CCC(C(=O)O)N1 (stereo not given)	79.7% (inactive)
CC[C@@H](C(=O)[C@@H](C)[C@@H](O)[C@H](C)[C@@H]1O[C@@H]([C@@H](CC)C(=O)NCCc2ccc(F)cc2)CC[C@@H]1C)C1O[C@]2(C=CC(=O)[C@]3(CC[C@@](C)([C@H]4CC[C@](O)(CC)[C@H](C)O4)O3)O2)[C@H](C)C[C@@H]1C (stereo not given in full)	6.93% (active)
CCNc1ncnc2[nH]ncc12	95.7% (inactive)
CCOC(=O)C1=NN(c2ccccc2)C(=O)/C1=C\N1C(=O)CC(=O)NC1=S	101% (inactive)
